Screen size: about 69,000 compounds; about 8,600 (12%) showed an effect of 50% or more. This excerpt belongs to a sample that is enriched for strong results.
test system: Plasmodium berghei; assay: Screen against P. berghei liver stage (PbLuc), transformed with Luciferase, at 10uM; format: functional, HepG2; settings: tested at 10 uM

Structure (SMILES) | INHIBITION
CCNc1cc2c(nn1)CCN(C(=O)Cc1c(C)nn(C)c1C)C2 | 15.5%
CC(C)N(Cc1ccccn1)C(=O)CCC(=O)c1ccc(F)cc1F | 36.9%
O=C(c1ccco1)N1CC[C@@H](N2CCOCC2)[C@@H]1Cc1ccncc1 | 24.1%
Cc1nc(C2CCCN2Cc2cc(=O)n(C)c(=O)n2C)no1 (centres undefined) | 15.3%
CC1N(c2cnn(C)c2)C(=O)COC12CCN(c1ncccn1)CC2 (centres undefined) | 58.3%
Cc1ncc(C(=O)N2CCCC2c2c(C)nn(C)c2C)s1 (centres undefined) | 23.2%
CCn1nc(C)c2ncnc(N3CCCC(C)C3)c21 (centres undefined) | 26.9%
CN(Cc1cc(C(C)(C)C)n[nH]1)C(=O)c1c[nH]nc1-c1cccc(F)c1 | 30.4%
COc1ccc(C2SCC(=O)Nc3n[nH]cc32)c(OC)c1OC (centres undefined) | 32.5%
O=C(O)CC1COCCN1Cc1ccccc1-c1ccccc1 (centres undefined) | -4.56%
CCn1c(C)nnc1SCCNC(=O)c1cnc(C(C)(C)C)nc1O | 23.6%
CC(C)n1cc(CN2CCCN(C(=O)C3(C)CCOCC3)CC2)cn1 | 54.5%
Cc1cc(CN(C)C(=O)NC2CCN(c3ncccn3)CC2)no1 | 27.1%
CCOCC1CN(C(=O)c2ccncn2)Cc2cnn(CC)c21 (centres undefined) | 35.7%
CCn1ccc(NC(=O)C2CCC(=O)N2Cc2ccc(C)o2)n1 (centres undefined) | -20.8%
O[C@H]1[C@H](NCCSc2ccccn2)c2ccccc2C12CCNCC2 | 52.2%
c1cc(CNc2ncc(-c3cnccn3)c(C3CC3)n2)ccn1 | 75.9%
CC(C)(C)CN1Cc2cc3c(cc2NCCC1=O)OCO3 | 52.5%
Cc1csc(CN2CCC(C(=O)O)(n3ccc(-c4ccco4)n3)CC2)n1 | 51.3%
CN(C)CCN1CCC2(CCN(C(=O)c3ccc(F)cc3)CC2)C1=O | 56.6%
CCCc1nc(C)cc(N2CCNC(C(=O)Nc3ccc(C)nc3)C2)n1 (centres undefined) | 46.1%
O[C@@H]1CN(Cc2cc(Cl)cc3cccnc23)C[C@@H]1O | 51.3%
N#Cc1cccc(CNCCNC(=O)Cc2cccc(F)c2)c1 | 29.2%

Structure (SMILES) | INHIBITION
CCOCC(=O)N1Cc2nccn2CC(CN2CCCC2)C1 (centres undefined) | 34.6%
Cc1cccc(S(=O)(=O)N2C[C@@H]3C[C@@H](c4nc(C)no4)O[C@@H]3C2)c1 | 49.4%
Cn1cc(CCNC(=O)N2CCCC(Cc3nccn3C)C2)cn1 (centres undefined) | 33%
Cc1occc1C(=O)N1CCc2c(CNc3ncccn3)cncc2C1 | 4.27%
Cc1ccsc1C(=O)N1CCCn2c(nc(CN(C)C)cc2=O)C1 | -10.3%
NC(=O)CN1CC(O)c2ccccc2S1(=O)=O (centres undefined) | 37.4%
Cc1nc(-c2ccsc2)ccc1C(=O)NCCN1CCOCC1 | 48.1%
O=C(CN1CCOC(Cn2cccn2)C1)Nc1nccs1 (centres undefined) | 53.3%
Cc1ccc(C(=O)N2CC[C@]3(C[C@@H](OCc4ccccn4)CO3)C2)nc1 | 35.7%
CCSc1ncc(-c2cc(C3CC3)nc(N)c2C#N)cn1 | 52.8%
CN1CCN([C@@H]2CCN(Cc3cccc(-n4cccn4)c3)C[C@H]2O)CC1 | 22.9%
O=C(Nc1ncnc2c1CCC2)c1ccc2c(c1)OCO2 | -19.7%
CN1CCN(c2cc(CNC(=O)Cn3cccn3)ccn2)CC1 | 37.8%
O=c1cc(N2CCCCC2)cnn1Cc1noc(C2CCCO2)n1 (centres undefined) | -27.1%
CC(=O)Nc1ccc(Oc2ccc(CN3CCCC3)cc2F)cc1 | 45.1%
CCOc1ccnc(N2CCCN(C(=O)c3cc[nH]c3C)CC2)n1 | -7.31%
CC(C)Nc1nc2c(c(NC3CC3)n1)CCN(C(=O)C1CCOC1)CC2 (centres undefined) | 34.3%
Cc1nc[nH]c1CN1CCCC12CCN(c1ccccn1)CC2 | 20.9%
COc1ccccc1-c1ccc(C2CCCN(C(C)=O)C2)nc1 (centres undefined) | 19.4%
O=C(NCC1CCS(=O)(=O)C1)c1cccc(CN2CCCC2)c1 (centres undefined) | 24.7%
Cc1cc(NCC2(O)CCOCC2)c2ccccc2n1 | 26%
Cc1nccn1CCCN1CCC2(CCC(=O)N(CC3CC3)C2)CC1 | 34.5%
Cc1cc2[nH]c(=O)c(=O)[nH]c2cc1S(=O)(=O)NC1CCC(C)CC1 (centres undefined) | 23%

Structure (SMILES) | INHIBITION
O=C(c1ccco1)N1CCC2(CC1)CCN(c1ncccn1)CC2 | -7.28%
O=C(O)c1cc(-c2ccccc2)ns1 | 45.9%
COCC1CCCN(c2cncc(OCc3ccccc3)n2)C1 (centres undefined) | 26.5%
COc1cc(CN2CCC(O)(c3ccc(C)cn3)CC2)cc(Cl)c1OC | 51.3%
Cc1cc2[nH]c(=O)oc2cc1S(=O)(=O)N1C[C@@H](N(C)C)[C@H](C(C)C)C1 | 26.5%
Cc1nc2c(c(C)c1CC(=O)NCc1cccs1)c(=O)[nH]n2C | -0.219%
Cc1noc(C)c1CC(=O)N1CCCC(Cn2ccnc2C)C1 (centres undefined) | 44.7%
CCS(=O)(=O)N1CCCC(c2ccnc(N(C)C)c2)C1 (centres undefined) | 0.301%
Cc1cccnc1NCCNC(=O)[C@H]1CNC[C@@H](C(=O)N2CCCC2)C1 | 18.5%
CC(C)=CCC1(C(=O)O)CCCN(CCC(=O)NC2CC2)C1 (centres undefined) | 61.8%
Cn1cc(CN2C[C@H]3CCC[C@@]3(COCC3CC3)C2)cn1 | 8.6%
Cc1cccc(N2CCC3(CCCC(=O)N3)CC2)n1 | -77.4%
Cc1ccccc1C1CCN(CCn2cc(-c3cccc(O)c3)nn2)C1 (centres undefined) | 59.3%
Cn1cc(CN2CCCN(C(=O)c3sccc3C#N)CC2)cn1 | -5.25%
CCO[C@@H]1CO[C@@]2(CCN(Cc3ccc4c(c3)OCO4)C2)C1 | 18.6%
Cc1nc2ccc(S(=O)(=O)Nc3c(C)nn(CC(=O)O)c3C)cc2s1 | 34.7%
CN1C(=O)C2(CCN(CC3CCC3)C2)c2ccccc21 (centres undefined) | 88.2%
CCS(=O)(=O)NCCCn1ncc2c(C)cccc21 | 4.35%
COC(=O)CCC(=O)N1CCC2(CN(Cc3ccccc3)C2)C1 | 5.56%
COCCS(=O)(=O)NC(C)c1ccccc1Br (centres undefined) | 4.34%
COc1ccc(CCC(=O)N2CCCCC2Cn2cccn2)cc1F (centres undefined) | -31.8%
Cc1cnc(CN2CCOC(Cn3nc(C)cc3C)C2)cn1 (centres undefined) | 32.9%
CCN(CC)C(=O)COc1nc(C(C)C)no1 | 53.1%
